The values below come from PubChem BioAssay AID1740 (National Center for Advancing Translational Sciences (NCATS), 2009).

The structures appear in SMILES notation. Inconclusive results are not listed. Entries that show only a call come without a potency. The source made the active and inactive calls. Calls follow the shape of the dose curve; as a rule, active = well fitted activation curve with a large enough effect; inconclusive = small, poorly fitted or top-dose-only effect; inactive = no such curve, though single readings can be large or run the other way.

The nature of this experiment: Confirmation Concentration-Response Assay for Enhancers of SMN2 Splice Variant Expression. As to conditions: HEK293 SMN2-exon7-luciferase splicing reporter, luminescence, 30-36 h; series mostly up to 46.1 µM. The source says: NIH Chemical Genomics Center [NCGC] NIH Molecular Libraries Probe Production centers Network [MLPCN] MLPCN Grant: R03 MH084179-01 Assay Submitter (PI): Elliot Androphy NCGC Assay Overview: Spinal muscular atrophy (SMA) is caused by insufficient levels of the survival motor neuron protein SMN. The SMN locus on chromosome 5q13 contains two inverted copies of SMN called SMN1 and SMN2 which are 99% identical at the amino acid level. SMN1 is a fully functional protein and SMN2 skips exon 7 90% of the time. Skipping of exon 7 produces non-functional protein product. 10% of the SMN2 protein includes exon 7 and is fully functional. In the SMA disease state, mutations in the SMN1 locus are the cause of the disease state. Because only 10% of SMN2 is of the fully functional form, it is not sufficient to overcome the deficiency produced by the loss of the SMN1 product. A therapy that either increase the amount of SMN2 product made or to increase the inclusion of exon 7 has been proposed for the treatment of SMA. We have designed an assay to identify small molecules that can increase the amount of functional SMN2 product by appending a luciferase reporter gene after the native SMN2 gene, such that inclusion of exon 7 in the expressed product places the luciferase sequence in frame, thus generating functional luciferase enzyme.
NCGC Assay Protocol Summary: This screen utilizes a luciferase reporter gene assay, combining the promoter with the major portion of the native SMN2 cDNA (exons 1 -7, intron 8 , exon 8 fused to luciferase) stably expressed in HEK293 cells. Compounds that increase luciferase signal presumably enhance expression of the functional SMN2 splice variant. Passaging media contained DMEM w/ glutamax (+phenol red) 10% FCS, 1x pen/strep, 200 ug/ml hygro, 1x sodium pyruvate. Assay media contained DMEM w/ glutamax (-phenol red) 10% FCS, 1x pen strep, 1x pyruvate Sequence, Parameter, Value, Description (1) Cells, 5 uL, 2000 cells/well, 1536 TC treated White solid bottom plate (2) Time, 10-12 hours, 37C 5% CO2 (3) Compound, 23 nl, MLSMR Library (4) Control Compound, 23 nL, Sodium butyrate st 4.5mM (final) conc (5) Time, 30-36 hours, 37C 5% CO2 (6) Reagent, 3 ul, One Glo (TM) from Promega (7) Time, 5-15 minutes, Room temp (8) Detector, Viewlux: luminescent read, 60 second integration, high speed 2x binning Keywords: Spinal muscular atrophy, SMA, SMN2, high throughput screening, MLSMR, MLPCN, NIH Roadmap, qHTS and NCGC
Take `c1coc(CNc2ncnc3nc[nH]c23)c1`: the Potency result is “inactive”.
Still for that read-out and setting: with `O=C(Nc1cccnc1)/C(N=Nc1c(Cl)cccc1Cl)=C(\O)c1ccccc1` the entry was “inactive”.
In the case of `NC(=O)C1(N2CCCCC2)CCN(c2nc(-c3ccc(Br)cc3)cs2)CC1`, the Potency result was “inactive”.
Same read-out and setting: with `Cn1c(C(=O)NCc2cccs2)cc2oc3ccccc3c21` the figure was 2820 nM (active); with `O=C(Cc1c(F)cccc1Cl)N1CCN(C(=O)c2ccco2)CC1`, “inactive”; with `COc1nc(-c2ccccc2)nnc1-c1ccccc1`, 2510 nM (active).
On the same count and under the same terms, in the case of `O=C1CCC(C(=O)Nc2cccc3ccccc23)N1` (stereo not given) it was “inactive”; in that of `Brc1nc2ncnc(NCc3ccco3)c2[nH]1`, “inactive”.
The same measure, in the same setting: in the case of `CN(Cc1ccccc1)Cc1c(F)cccc1F` it was “inactive”.
Consider `CCC1=Nc2ccccc2-c2nnc(SC)nc2O1`, for which the Potency entry is “inactive”.
Same read-out and setting: with `Clc1nc(NCC2CCCO2)c2[nH]cnc2n1` (stereo not given) the entry was “inactive”.
Still for that read-out and setting: with `Clc1nc(NCc2ccco2)c2[nH]cnc2n1` the entry was “inactive”.
Regarding `COc1ccc(-c2csc(N3CCC(c4ccccc4)CC3)n2)cc1`, the Potency result is “inactive”.
With `Cn1cnc2c(NCc3ccco3)ncnc21`, the Potency result was “inactive”.
On to `FC(F)C(F)(F)C1=CC(c2cccs2)=NCCN1`, for which the Potency entry was “inactive”.
Same read-out and setting: with `O=C(NCCc1cn2ccsc2n1)c1cccs1` the entry was “inactive”; with `CCCCOC(C)n1cc(F)c(=O)[nH]c1=O` (stereo not given), “inactive”.
Still for that read-out and setting: with `N#C/C(=C\Nc1ccccc1SC(F)(F)F)c1nc(-c2ccc(Cl)cc2)cs1` the entry was “inactive”; with `NC(=O)N1c2ccccc2C=Cc2ccccc21`, “inactive”; with `OCCCNc1nc(-c2ccc(Cl)cc2)nnc1-c1ccc(Br)cc1`, “inactive”.
As for `Cc1ccc(-c2csc(NC(=O)C3CCN(S(=O)(=O)c4cccs4)CC3)n2)cc1`, the Potency entry was “inactive”.
On to `Clc1ccc(-c2nnc(-c3ccc(Br)cc3)c(N3CCSCC3)n2)cc1`, for which the activation was -10.7% [at 9.48 µM] (inactive).
Regarding `O=c1[nH]c(=O)n(C2CCCO2)cc1Br` (stereo not given), the Potency entry is “inactive”.
For `O=[N+]([O-])c1ccc(-c2nnc(-c3ccccc3)c(NCCCO)n2)cc1`, the Potency result is “inactive”.
For `COc1ccc(OC)c(-c2csc(N3CCC(c4ccccc4)CC3)n2)c1`, the Potency result was “inactive”.
Still for that read-out and setting: in the case of `Cc1ccc(C2c3c(oc4ccccc4c3=O)C(=O)N2CCCN2CCOCC2)o1` (stereo not given) it was “inactive”.
As to `COc1nc(-c2ccc(Cl)cc2)nnc1C`, the Potency result was “inactive”.
As to `Cc1nnc(-c2ccccc2)[nH]c1=O`, the Potency result was “inactive”.
For the compound `Cc1ccc(-c2csc(N3CCC(NS(=O)(=O)c4ccc5c(c4)OCCO5)CC3)n2)cc1`, the Potency result was “inactive”.
The same measure, in the same setting: in the case of `c1ccc(-c2nnc(-c3ccccc3)c(-c3c[nH]c4ccccc34)n2)cc1` it was “inactive”.
`Clc1ccc(-c2nnc(-c3ccccc3)nc2-c2c[nH]c3ccccc23)cc1`: the activation is -10.1% [at 9.48 µM] (inactive).
`Nc1ccccc1-c1nnn(CC(=O)N2CCCc3ccccc32)n1`: the Potency result was “inactive”.
On the same count and under the same terms, with `c1coc(CNc2ncnc3ccccc23)c1` the entry was “inactive”.
As to `Nn1c(SCC(=O)NCCC2=CCCCC2)nnc1C1CCCCC1`, the Potency entry was “inactive”.
Still for that read-out and setting: in the case of `CCOc1c(Cl)cc(C(=O)Nc2ccccc2C(=O)O)cc1Cl` it was 2820 nM (active); in that of `CCCSc1nnc2c(n1)OC(c1sccc1C)Nc1ccccc1-2` (stereo not given), 2000 nM (active); in that of `FC(F)(F)c1nnc(-c2ccccc2)nc1Oc1ccccc1`, “inactive”.
On the same count and under the same terms, with `CCCc1sc(N2CCCC(C(N)=O)C2)nc1-c1ccccc1` (stereo not given) the entry was “inactive”.
Take `COC(=O)C1=C(CN2CCc3ccccc32)NC(=O)NC1c1cc(C)ccc1C` (stereo not given): the Potency result is “inactive”.
As to `CC(/C=C/C(=O)NO)=C\[C@@H](C)C(=O)c1ccc(N(C)C)cc1`, the Potency is 1120 nM (active).
